Sm TGR inh: inhibitors of Schistosoma mansoni thioredoxin glutathione reductase | Q962Y6 | purified TGR, DTNB reduction, TNB absorbance 405 nm | Potency, µM (top dose mostly 114 µM), for inactives: at the top dose activity change, negative = inhibition, actives largely listed as inhibitors | 3% of 360,000 active; further: potency means the concentration at half of the fitted maximal effect; on the % scale 0 is the no-effect control and ±100 the full control effect; nearly all actives have a fitted effect of over 60% in size
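TGR 20 nM + NADPH 100 uM (dispensed conc.), cpd preinc 15 min RT; start with NADPH (500 uM addition) then DTNB (15 mM addition). Kinetic TNB absorbance, 405 nm filter. Four-parameter Hill fit across titration.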
HCMV inh: human cytomegalovirus inhibition | HFF cells, HCMV-luciferase reporter, 72 h; active compounds read low | activity change, negative = inhibition, % at 57.5 µM | 4.5% of 410,000 active; in the data active means activity change below about -60%; inconclusive means no clear call, values can overlap the other calls; inactive means above about -39%; further: on the % scale 0 is the no-effect control and ±100 the full control effect
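HFF cells seeded 16 h at 37C, treated with compounds, infected with luciferase-reporter HCMV at MOI 1 PFU/cell; luciferase read at 72 h post infection, normalized to buffer-only and Salinomycin controls.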
Pf growth 48h: inhibits P. falciparum growth in the first generation, 48 h; Potency, µM (highest dose often 28.7 µM), for the others: top-dose activity change, negative = inhibition, usual class: inhibitors; 5.9% of 310,000 active; P. falciparum luciferase growth in erythrocytes, 48 h; further: potency means the concentration at half of the fitted maximal effect; on the % scale 0 is the no-effect control and ±100 the full control effect
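Parasite viability was followed by luminescence of a genomically integrated firefly luciferase. Cultures held 0.1% parasitemia at 2% hematocrit (final), incubated under 5% CO2 at 37 C.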
HCV inhibitor: inhibitors of hepatitis C virus infection; AID 651820; Huh7.5.1 HCVcc-Cre infection, luciferase reporter, 44 h; 3.4% of 340,000 active; Potency, µM (top dose mostly 41.8 µM), for the others: at the top dose activity change, negative = inhibition, most hits filed as inhibitors; further: potency means the concentration at half of the fitted maximal effect; on the % scale 0 is the no-effect control and ±100 the full control effect
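Whole-lifecycle infectious HCVcc-Cre system; cells 1,000/well, compound then virus (~0.5 moi) added 4 h after plating, 44 h culture. Luciferase read 15 sec following 15 min substrate incubation, room temp.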
SARS PLpro yeast: inhibitors of SARS-CoV papain-like protease in yeast; AID 485353; 0.19% of 330,000 active; Potency, µM (top dose mostly 32.9 µM), inactives show at the top dose activity, positive = growth rescue, usual class: activators; S. cerevisiae expressing SARS-CoV PLpro, growth rescue; calls by dose curve; further: potency means the concentration at half of the fitted maximal effect; 0% is about no effect; nearly all actives have a fitted effect of over 55% in size
Pf growth 96h: P. falciparum growth inhibition at 96 hours; P. falciparum luciferase reporter growth, 96 h; Potency, µM (series often up to 28.7 µM), for inactives: at the top dose activity change, negative = inhibition, most hits filed as inhibitors; 6.9% of 320,000 active; AID 504834; further: potency means the concentration at half of the fitted maximal effect; on the % scale 0 is the no-effect control and ±100 the full control effect
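96 h incubation, 37 C, 5% CO2, of luciferase-reporter P. falciparum-infected RBCs (2% hematocrit, 0.05% parasitemia final) with test compounds; endpoint luminescence.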
* marks the source's active call; other numbers are inactive results; ? = inconclusive; . = not tested or not shown; [ ] = dose if it differs, or a comment. A selection: hits, their analogues and other compounds. The true share with any hit is near 15%. Unless noted, the call rests on the fitted dose curve; in most records, active means well fitted curve in the direction sought with a large enough effect; inconclusive means small, poorly fitted or top-dose-only effect, or another doubt; inactive means no such curve, though single readings can be large; an effect the other way counts as inactive or inconclusive.

SMILES	Sm TGR inh	HCMV inh	Pf growth 48h	HCV inhibitor	SARS PLpro yeast	Pf growth 96h
CC(C)(C)n1nnnc1C(c1cccs1)N(Cc1ccccc1)Cc1ccco1 (configuration not stated)	?	-35	13µM*	11µM*	-11%	21%
Cn1nnnc1Sc1ccc([N+](=O)[O-])cc1Cl	-15%	?	?	-3%	0%	15%
O=c1/c(=C/c2ccc([N+](=O)[O-])cc2)sc2n1CCCN=2	3%	-91*	98%	-7%	-15%	116%
CSc1cccc(NC(=O)/C=C/c2ccc(Cl)cc2)c1	3%	-18	-9%	13µM*	-17%	-28%
Nc1ccc(N2CCCC2)c(S(=O)(=O)Nc2cccc(C(F)(F)F)c2)c1	.	-69*	.	?	-1%	.
Cc1ccc(CNC(=O)[C@H](C)NC(=O)C2CCN(C(=O)[C@@H]3CCCN3C(=O)OC(C)(C)C)CC2)cc1	6%	4	?	?	-7%	?
Cc1ccc(NC(=O)CSc2nnc(Cc3cccn3C)n2-c2ccc(F)cc2)c(C)c1	-5%	-32	.	-2%	6%	9.3µM*
COc1ccc(NC(=O)C(OC(=O)Cn2cnc3c2c(=O)n(C)c(=O)n3C)c2ccccc2)cc1Cl (configuration not stated)	.	-24	.	-4%	.	.
CC(C)CCNC(=O)CCS(=O)(=O)c1cccc2nonc12	-16%	20	4%	4%	4%	12µM*
C[C@@H]1C(SC2Cn3cnc[n+]3C2)=C(C(=O)[O-])N2C(=O)[C@H]([C@@H](C)O)[C@@H]12 (some centres not stated)	.	.	-12%	.	.	4%
CCCCN1C(C)=CC(=C2C(=O)c3ccccc3C2=O)C=C1C	3%	35	300%	-24%	-2%	-18%
Cc1ccc(C)c(NC(=O)Cn2nnc(-c3ccc(N4CCOCC4)cc3)n2)c1	-5%	116	39%	-12%	-2%	2%
CCOc1ccccc1OCC(=O)Nc1ccc2[nH]c(=O)[nH]c2c1	-12%	-18	14%	13µM*	2%	-17%
CCOCCCNC(=O)c1cc(=O)n(Cc2cccc(C)c2)c2ccccc12	-15%	-62*	?	-23%	1%	10%
COc1ccc(C)cc1NC(=O)c1cc(S(=O)(=O)N2CCCCC2)ccc1N1CCOCC1	3%	?	12µM*	?	-5%	?
O=S(=O)(c1ccccc1)C1CC1(c1ccccc1)c1ccccc1 (configuration not stated)	.	-6	.	2%	.	.
N#Cc1cc(C(=O)c2cc(Br)ccc2O)cn(C2CCCCC2)c1=O	-35%	-39	1.5µM*	11µM*	7%	1µM*
CCN(CC)CCOc1cc2c(nn1)Oc1ccccc1N2C	1%	21	13%	-21%	0%	3.3µM*
COc1ccc(C(=O)NNc2ncnc3c2cnn3-c2ccccc2)cc1	1%	-19	.	.	.	.
N#Cc1ccc(CN2CCN(C(=O)c3ccc(S(=O)(=O)N4CCCCCC4)cc3)CC2)cc1	-29%	-78*	13µM*	7.9µM*	17%	?
COc1cccc(NC(=O)CN2C(=O)NC(C)(CCC(C)C)C2=O)c1 (configuration not stated)	86%	3	10µM*	-12%	1%	17%
CC(=O)NC(C)c1nc2ccccc2n1CC(=O)NC(C)CCc1ccccc1 (configuration not stated)	7%	85	-6%	-1%	-2%	?
CC(=O)c1ccc(C(=O)N(CCCN(C)C)c2nc3c(C)c(C)ccc3s2)cc1	-17%	-4	.	.	.	.
O=C(O)c1ccc(S(=O)(=O)c2ccccc2C(=O)O)c([N+](=O)[O-])c1	6%	-32	33%	13%	4%	12%
O=C(O)c1ccc(S(=O)(=O)c2ccc([N+](=O)[O-])cc2[N+](=O)[O-])cc1	0.1µM*	-22	?	-23%	1%	6%
SMILES	Sm TGR inh	HCMV inh	Pf growth 48h	HCV inhibitor	SARS PLpro yeast	Pf growth 96h
CCOc1cc(/C=C2\SC(=N)N(c3nonc3N)C2=O)ccc1OCC(N)=O	7%	-2	-20%	?	1%	38%
CC1=NN(C(N)=S)C(=O)C1N=Nc1ccc(Br)cc1 (configuration not stated)	-8%	86	9.3µM*	-8%	6%	?
O=C(NCc1cccc(C(F)(F)F)c1)O[C@H]1CC[C@@]23CCCN2C(=O)CCC[C@H]3[C@H]1Cc1ccccc1	.	-17	.	.	.	.
O=C(C1=C[C@H](C2CC2)C[C@H](OCc2ccc(CO)cc2)O1)N1CCOCC1	0%	10	14%	23%	0%	1%
CC(O)[C@H]1CN=C(N)N1CCc1cc(C(F)(F)F)cc(C(F)(F)F)c1 (some centres not stated)	3%	-5	?	16%	3%	59%
Cn1nnnc1SCCCNCc1cc(Br)ccc1OCc1ccccc1	-1%	-63*	.	.	.	.
O=[N+]([O-])c1ccc(O)c(/C=N/NC(=S)Nc2ccc(Cl)cc2Cl)c1	8%	0	2.1µM*	19%	9%	0.83µM*
CCC(C)Sc1ccc(-c2nc3ccc(C)cn3c2NC2CCCCC2)cc1 (configuration not stated)	-1%	.	12µM*	-16%	3%	?
O=C1c2ccccc2C(Nc2ccc(S(=O)(=O)N3CCOCC3)cc2)N1Cc1ccco1 (configuration not stated)	?	?	.	1%	-5%	8.3µM*
CN(C)CCN(Cc1ccccc1)C(c1cc2ccccc2o1)c1nnnn1C(C)(C)C (configuration not stated)	.	-22	.	.	.	.
CN(C)c1nc(N)ncc1-c1ccc(Oc2ccccc2)cc1	-6%	.	?	-7%	-3%	?
CNc1nc(N)c([N+](=O)[O-])c(NC2CCCCC2)n1	-7%	34	-27%	-27%	-1%	?
CC1CN(S(=O)(=O)c2ccc(C(=O)N(C)C3CCCCC3)cc2)CC(C)O1 (configuration not stated)	.	-26	.	20%	.	.
COc1ccc(OC)c2[nH]c(=O)c(CCNS(=O)(=O)c3ccc(F)cc3)cc12	-6%	-6	-24%	-13%	2%	40%
COc1cc(OC)cc(C(=O)Nc2ccc3c(c2)CCCN3C(=O)c2cccs2)c1	0%	-77*	?	14µM*	-2%	?
COc1ccc(C(C(=O)NCc2ccccc2)N(C(=O)c2snc(C(N)=O)c2N)C2CCCC2)cc1 (configuration not stated)	13%	-3	15µM*	-8%	1%	67%
COc1ccc2c(c1)nc(-c1cccc(Br)c1)c(=O)n2C(c1ccccn1)c1nc2ccccc2[nH]1 (configuration not stated)	.	56	.	.	.	.
Cc1cccc(C)c1Nc1nnc(SCC(=O)c2ccc(Br)s2)s1	-6%	?	-8%	-11%	?	?
COc1ccc(NC(=O)CNC(c2ccccc2)c2ccccc2)cc1	0%	59	5%	3%	-2%	0%
COc1ccccc1NS(=O)(=O)c1ccc(C)c(NC(=O)c2ccc(S(=O)(=O)N3CCCCCC3)cc2)c1	-6%	-69*	?	7.9µM*	?	?
